About 3,300 (8.5%) of roughly 39,000 compounds were called active. For the sample, actives were picked, then their nearest neighbours and some compounds at random.

In the assay the test system is HepG2. The assay can be described thus: cytotoxicity call (relative viability < 0.9). The settings on record: 10 µM.
Turning to `C[C@@H]1CN([C@H](C)CO)C(=O)Cc2cc(NC(=O)c3ccncc3)ccc2O[C@@H]1CN(C)Cc1ccc(Oc2ccccc2)cc1`, the cytotoxicity call is “inactive”.
For `Nc1ncnc2c1c(I)cn2[C@H]1O[C@@H](CO)[C@@H](O)[C@@H]1O`, the cytotoxicity call is “active”.
Take `C=CCN1C(=O)[C@]2(O[C@H](CCO)[C@@H]([Si](C)(C)c3ccc(OC)cc3)[C@@H]2C)c2cc(N(C=O)c3ccccc3)ccc21`: the cytotoxicity call is “active”.
`C[C@H](CO)N1C[C@H](C)[C@H](CN(C)Cc2ccc(Cl)c(Cl)c2)Oc2ccc(NC(=O)Cc3cn(C)c4ccccc34)cc2CC1=O`: the cytotoxicity call was “active”.
As for `C[C@H]1CCCCO[C@H](CN(C)C(=O)Nc2ccc(C(F)(F)F)cc2)[C@@H](C)CN([C@@H](C)CO)C(=O)c2cc(NC(=O)c3ccccc3)ccc2O1`, the cytotoxicity call is “inactive”.
For the molecule `C[C@H](CO)N1C[C@H](C)[C@@H](CN(C)C(=O)Nc2cccc3ccccc23)Oc2c(NS(=O)(=O)c3ccc(F)cc3)cccc2C1=O`, the cytotoxicity call is “inactive”.
Regarding `C=CCOC(=O)[C@H]1[C@@H]2C(=O)O[C@@H](c3ccccc3)[C@@H](c3ccccc3)N2[C@@H](c2ccc(OCCOC(=O)[C@H]3C[C@H]4C(=O)N[C@@H](CCCC[N+](C)(C)C)C(=O)N4[C@H]3c3ccc(O)cc3)cc2)[C@]12C(=O)Nc1ccc(I)cc12`, the cytotoxicity call is “inactive”.
Then `C[C@@H]1CN([C@@H](C)CO)C(=O)c2cc(C#CCN(C)C)cnc2O[C@H]1CN(C)Cc1cccc(C(=O)O)c1`, with “inactive”; and `O=C(O)[C@H]1CCCC[C@@H]1C(=O)N1CCOCC1`, with “inactive”; and `C[C@@H]1CN([C@H](C)CO)C(=O)c2cc(NC(=O)Nc3ccc(C(F)(F)F)cc3)ccc2O[C@@H]1CN(C)Cc1ccc(Cl)c(Cl)c1`, with “active”.
With `C[C@H](CO)N1C[C@H](C)[C@@H](CN(C)Cc2ccc(-c3ccccc3)cc2)Oc2ccc(NC(=O)Cn3cnnn3)cc2CC1=O`, the cytotoxicity call was “inactive”.
On to `CC(C)NC(=O)Nc1ccc2c(c1)C(=O)N([C@@H](C)CO)C[C@@H](C)[C@H](CN(C)C(=O)Nc1ccc(C(F)(F)F)cc1)OCCCC[C@H](C)O2`, for which the cytotoxicity call was “inactive”.
For the molecule `C[C@@H]1CCCCO[C@@H](CN(C)Cc2ccccc2)[C@H](C)CN([C@H](C)CO)C(=O)c2cc(NC(=O)C3CCCCC3)ccc2O1`, the cytotoxicity call is “inactive”.
With `C[C@@H]1CCCCO[C@H](CN(C)Cc2ccc(C(F)(F)F)cc2)[C@@H](C)CN([C@@H](C)CO)C(=O)c2cc(NC(=O)Nc3ccc4c(c3)OCO4)ccc2O1` the entry was “active”; with `NCC(=O)Nc1ccc(Br)cc1`, “inactive”.
Take `Cc1ccc(S(=O)(=O)Nc2cccc3c2O[C@H](CN(C)Cc2ccc(-c4ccccc4)cc2)[C@H](C)CN([C@H](C)CO)C3=O)cc1`: the cytotoxicity call was “active”.
Turning to `CC(O)C(N)C(=O)O` (centres undefined), the cytotoxicity call is “inactive”.
`C[C@@H]1CCCCO[C@@H](CN(C)S(=O)(=O)c2ccc(Cl)cc2)[C@@H](C)CN([C@H](C)CO)C(=O)c2cc(NC(=O)Nc3ccccc3)ccc2O1`: the cytotoxicity call is “inactive”.
For `O=C(c1ccc(S(=O)(=O)N2CCCCCC2)cc1)N(Cc1cccnc1)c1nc2c(F)cc(F)cc2s1`, the cytotoxicity call is “inactive”.
For `C[C@@H]1CN([C@@H](C)CO)C(=O)c2cc(NC(=O)CCCN(C)C)ccc2O[C@H]1CN(C)Cc1ccc(Oc2ccccc2)cc1`, the cytotoxicity call is “inactive”.
For `C[C@@H]1CN([C@@H](C)CO)C(=O)Cc2cc(NC(=O)Nc3cccc4ccccc34)ccc2O[C@@H]1CN(C)Cc1ccc2c(c1)OCO2`, the cytotoxicity call is “active”.
For `CCCCCCCCCc1ccc(OCCOCCOCCOCCOCCOCCOCCOCCOCCO)cc1`, the cytotoxicity call was “active”.
Turning to `COc1ccc(S(=O)(=O)Nc2cccc3c2O[C@H](CN(C)S(=O)(=O)c2ccc(OC)cc2)[C@H](C)CN([C@H](C)CO)C3=O)cc1`, the cytotoxicity call was “inactive”.
In the case of `O=C1OC(c2cc(I)c(O)c(I)c2)(c2cc(I)c(O)c(I)c2)c2ccccc21`, the cytotoxicity call was “inactive”.
In the case of `C[C@H](CO)N1C[C@H](C)[C@@H](CN(C)CC2CC2)Oc2c(NS(=O)(=O)c3ccccc3)cccc2C1=O`, the cytotoxicity call was “inactive”.
As to `C[C@H](CO)N1C[C@H](C)[C@H](CN(C)Cc2cccc(O)c2)OCc2ccccc2-c2c(n(C)c3ccccc23)C1=O`, the cytotoxicity call was “inactive”.
With `Cn1c(=O)c2c(ncn2CC(O)CO)n(C)c1=O` (centres undefined) the entry was “inactive”; with `CC(=O)C1CCC2C3CC=C4CC(O)CCC4(C)C3CCC12C` (centres undefined), “inactive”.
With `COc1ccc2c3c([nH]c2c1)[C@@H](CO)N(C[C@]13CCN(CC1)C(=O)c1ccccc1F)C(=O)Nc1ccc(cc1)F`, the cytotoxicity call was “inactive”.
Regarding `C=CC(=O)Nc1cccc(Nc2nc(Nc3ccc(NC4CN(CCF)C4)cc3OC)ncc2C(F)(F)F)c1`, the cytotoxicity call was “active”.
Consider `C[C@@H]1CCCCO[C@@H](CN(C)S(=O)(=O)c2ccc(Cl)cc2)[C@H](C)CN([C@H](C)CO)C(=O)c2cc(NS(=O)(=O)c3ccccc3)ccc2O1`, for which the cytotoxicity call was “active”.
Then `C[C@@H]1CN([C@@H](C)CO)C(=O)c2cccc(NC(=O)c3nc4ccccc4s3)c2O[C@H]1CN(C)Cc1ccc(-c2ccccc2)cc1`, with “inactive”; and `C[C@H](CO)N1C[C@H](C)[C@H](CN(C)Cc2ccc(Cl)c(Cl)c2)OCCCC[C@H](C)Oc2ccc(NC(=O)Nc3ccccc3)cc2C1=O`, with “inactive”.
As to `C[C@H]1CN([C@@H](C)CO)C(=O)Cc2cc(NC(=O)NC3CCCCC3)ccc2O[C@H]1CN(C)C(=O)Nc1cccc2ccccc12`, the cytotoxicity call was “active”.
In the case of `C[C@@H]1CN([C@@H](C)CO)C(=O)c2cccc(NC(=O)Nc3ccccc3)c2O[C@@H]1CN(C)C(=O)Nc1ccc(C(F)(F)F)cc1`, the cytotoxicity call is “inactive”.
Turning to `C[C@H]1CN([C@@H](C)CO)S(=O)(=O)c2ccc(Br)cc2O[C@@H]1CN(C)C(=O)c1cnccn1`, the cytotoxicity call is “inactive”.
Take `C[C@@H]1CCCCO[C@H](CN(C)Cc2ccc(Cl)c(Cl)c2)[C@H](C)CN([C@@H](C)CO)C(=O)c2cc(NS(=O)(=O)c3ccccc3)ccc2O1`: the cytotoxicity call was “inactive”.
With `COc1ccc(NC(=O)Nc2ccc3c(c2)C(=O)N([C@H](C)CO)C[C@H](C)[C@@H](CN(C)Cc2ccc(Cl)c(Cl)c2)O3)cc1`, the cytotoxicity call is “inactive”.
For the molecule `Cc1noc(C)c1S(=O)(=O)N(C)C[C@@H]1Oc2ccc(NC(=O)Cc3ccccc3)cc2CC(=O)N([C@@H](C)CO)C[C@@H]1C`, the cytotoxicity call is “inactive”.
